This note sets out measurements from PubChem BioAssay (Tox21).

Several values for one entry are separate records, joined by “and”; a condition that tells them apart may be missing. Identical values can stand only once. Results filed as inconclusive are left out. Where a structure was tested more than once in an assay, its records may differ in their call. Activity calls are given as the source filed them. The call rests on the fitted dose curve; in most records, active means well fitted inhibition curve with a large enough effect in the signal ratio in the repeat runs; inconclusive means weak or mixed curves, or effect the other way; inactive means flat fitted curve, though single readings scatter; the % refers to the signal ratio.
On the % scale 0 is the no-effect control and ±100 the full control effect; potency means the concentration at half of the fitted maximal effect.

This assay is described as follows: qHTS assay for small molecule disruptors of the mitochondrial membrane potential (AID 720635). The settings on record: HepG2 mitochondrial membrane potential, Mito-MPS dye ratio; series mostly up to 83.2 µM; ratio activity, negative = MMP loss: at the top concentration. The source says: U.S. Tox21 Program National Center for Advancing Translational Sciences [NCATS] NIH Chemical Genomics Center [NCGC] U.S. Environmental Protection Agency [EPA] National Institutes of Environmental Health Sciences [NIEHS] National Toxicology Program [NTP] U.S. Food and Drug Administration [FDA] Tox21 Assay Overview: Mitochondrial membrane potential (MMP), one of the parameters for mitochondrial function, is generated by mitochondrial electron transport chain that creates an electrochemical gradient by a series of redox reactions. This gradient drives the synthesis of ATP, a crucial molecule for various cellular processes. Measuring MMP in living cells is commonly used to assess the effect of chemicals on mitochondrial function. […] The dye accumulates in the mitochondria of healthy cells as aggregates, with red fluorescence. The mitochondrial potential collapses and the dye can no longer accumulate in the mitochondria and remains in the cytoplasm in monomers, with green fluorescence.
Tox21 Assay Protocol Summary: 2,000 HepG2 cells in 5 uL/well were dispensed into black, clear-bottom 1536-well plates using a Multidrop Combi (Thermo Scientific) dispenser. The assay plates were incubated overnight at 37C to allow cells to attach to the wells, followed by the transfer of 23 nL compound or DMSO vehicle by a pin tool (Kalypsys). The plates were incubated for 1 hr at 37C and 5% CO2, followed by the addition of 5 uL of 2X Mito-MPS dye (BD Biosciences) into each well using Flying Reagent Dispenser (Aurora Discovery) and then following 30 min incubation at 37C. Fluorescence intensity (490nm excitation and 535nm emission for monomers; and 540nm excitation and 590nm emissions for aggregates) was measured using an Envision plate reader.
A general note: Quantitative high-throughput screening tests each substance at several concentrations.
On to `Brc1ccc(Oc2ccccc2)cc1`, for which the “ratio activity, negative = MMP loss” value is -6.12% (inactive).

Regarding `O=C(CCl)c1ccc(Cl)cc1Cl`, the Potency result was “inactive and 17.1 µM (active)”.

On to `O=Cc1ccc2c(c1)OCO2`, for which the “ratio activity, negative = MMP loss” value is -13.7% (inactive).

As to `CCCCCCCCOC(=O)c1ccc(C(=O)OCCCCCCCC)c(C(=O)OCCCCCCCC)c1`, the “ratio activity, negative = MMP loss” value is 12.8% [at 95.3 µM] (inactive).

For `COc1ccc(-c2ccccc2)cc1NNC(=O)OC(C)C`, the Potency is 56.8 µM (active).

Turning to `BrCC(Br)C1CCC(Br)C(Br)C1` (stereo not given), the Potency was 27.2 µM (active).

`CCCCCCC#N`: the “ratio activity, negative = MMP loss” value is 14.6% (inactive).

Regarding `C[C@@H]1CC[C@H]2[C@@H](C)C(=O)O[C@@H]3O[C@@]4(C)CC[C@@H]1[C@]32OO4`, the “ratio activity, negative = MMP loss” value is -13.8% (inactive).

As to `c1ccc(CN2CCNCC2)cc1`, the “ratio activity, negative = MMP loss” value was 8.05% [at 258 µM] (inactive).

Take `CNP(=O)(OC)Oc1ccc(C(C)(C)C)cc1Cl` (stereo not given): the “ratio activity, negative = MMP loss” value was -9.89% (inactive).

In the case of `c1ccc(C2CC2)c(OCC2=NCCN2)c1`, the “ratio activity, negative = MMP loss” value is -6.81% (inactive).

For the molecule `CCC(Br)(CC)C(=O)NC(N)=O`, the “ratio activity, negative = MMP loss” value is -7.89% (inactive).

For `N#CCc1ccccc1`, the “ratio activity, negative = MMP loss” value was 3.64% [at 95.3 µM] (inactive).

For the molecule `CC1(C)CCC(Cc2ccc(Cl)cc2)C1(O)Cn1cncn1` (stereo not given), the Potency is 54.5 µM (active).

With `O=C1NCN(c2ccccc2)C12CCN(CCCOc1ccc(F)cc1)CC2`, the Potency is 3.35 µM (active).

As to `Nc1nc(N)nc(N)n1`, the “ratio activity, negative = MMP loss” value is 17.3% [at 95.3 µM] (inactive).

Regarding `CO/C=C(/C(=O)OC)c1ccccc1COc1cccc(C(F)(F)F)n1`, the Potency is 6.85 µM (active).

As for `COC(N)=O`, the “ratio activity, negative = MMP loss” value was 14.9% (inactive).

For the molecule `COC1=CC(=O)O[C@@H](CCc2ccccc2)C1`, the “ratio activity, negative = MMP loss” value is -19.5% [at 95.3 µM] (inactive).

As to `CC(C)(OO)c1ccccc1`, the “ratio activity, negative = MMP loss” value is 28.8% (inactive).

Turning to `COC(C)(C)CCC[C@H](C)C/C=C/C(C)=C/C(=O)OC(C)C`, the Potency was 30.6 µM (active).

Consider `CCOc1nc(F)cc2nc(S(=O)(=O)Nc3c(Cl)cccc3Cl)nn12`, for which the “ratio activity, negative = MMP loss” value is -27.7% (inactive).

Consider `Cl/C=C\Cl`, for which the “ratio activity, negative = MMP loss” value is 11.1% (inactive).

For the molecule `NS(=O)(=O)C(F)(F)C(F)(F)C(F)(F)C(F)(F)C(F)(F)C(F)(F)C(F)(F)C(F)(F)F`, the Potency was 1.93 µM (active).

As to `CCC(C)(NC(=O)c1cc(Cl)c(C)c(Cl)c1)C(=O)CCl` (stereo not given), the Potency was 17.3 µM (active).

`S=C=NCc1ccccc1`: the Potency is 55 µM (active).

Take `c1ccoc1`: the “ratio activity, negative = MMP loss” value was -11.4% (inactive).

Turning to `CCCCCCCCCC(=O)O[C@H]1CC[C@H]2[C@@H]3CCC4=CC(=O)CC[C@@H]4[C@H]3CC[C@]12C`, the “ratio activity, negative = MMP loss” value was 9.9% (inactive).

For the molecule `CCCCN(N=O)C(=N)N[N+](=O)[O-]`, the “ratio activity, negative = MMP loss” value is -20.2% [at 95.3 µM] (inactive).

Consider `Clc1cccc(SC2CCNCC2)n1`, for which the “ratio activity, negative = MMP loss” value is -9.17% (inactive).

Regarding `CCN(C)N=O`, the Potency was 1.9 µM (active).

Regarding `CCCCc1c(C)nc(NCC)nc1OS(=O)(=O)N(C)C`, the Potency was 21.7 µM (active).

Take `O=C(Nc1ccccc1)Nc1cnns1`: the Potency was 3.06 µM (active).

Take `CN1C(=O)NC(=O)C(C)(C2=CCCCC2)C1=O` (stereo not given): the Potency entry was “inactive”.

As to `CCCCCCCCCCOC(=O)c1ccccc1C(=O)OCCCCCCCCCC`, the “ratio activity, negative = MMP loss” value is 18.3% (inactive).

On to `O=C(CBr)c1ccccc1`, for which the “ratio activity, negative = MMP loss” value was -6.33% [at 95.3 µM] (inactive).

Take `O=C(NCc1cccnc1)Nc1ccc([N+](=O)[O-])cc1`: the Potency was 24.3 µM (active).

Take `C=CC(=O)OCCCCO`: the “ratio activity, negative = MMP loss” value is 16.9% (inactive).

Consider `CCCN(CC1CC1)c1c([N+](=O)[O-])cc(C(F)(F)F)cc1[N+](=O)[O-]`, for which the Potency is 30.6 µM (active).

In the case of `CN(C)c1ccc(N(C)C)cc1`, the “ratio activity, negative = MMP loss” value is -18.6% (inactive).
